Results reported in the supplement of paper PMC7411054.

tested on: WPMY1-GM130-SQSTM1; test: phenotypically active (imaging signature differs from DMSO and reproducible) at any of 0.3-9 uM (binary (1 = active, 0 = inactive)); higher = active; details: treatment time: 24 h
Outline: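 Two criteria together defined phenotypic activity: deviation and reproducibility. Deviation meant ≥3 of 4 wells beyond the 95th percentile of Euclidean distances in solvent control wells, and reproducibility meant a median replicate Pearson correlation above the 95th percentile of non-replicates. Wells had been treated for 24 h at 0.3, 1, 3 or 9 µM in fifteen gene-edited A549, HepG2 and WPMY1 reporter lines before live imaging.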

Phenotypically active, active:
Cc1nc(NC(=O)N2CCC[C@H]2C(N)=O)sc1-c1ccnc(C(C)(C)C(F)(F)F)c1 [alpelisib] 1
CCN(CC)CCCC(C)Nc1ccnc2cc(Cl)ccc12 (centres undefined) [chloroquine] 1
C/C(=C/c1ccc(C(=O)O)cc1)c1ccc2c(c1)C(C)(C)CCC2(C)C 1
Cc1ccc(S(=O)(=O)/C=C/C#N)cc1 1
O=c1cc(-c2cccc3c2Sc2ccccc2S3)oc(N2CCOCC2)c1 1
CC(C)CCN1c2nc(Nc3cc(F)c(O)c(F)c3)ncc2N(C)C(=O)C1C (centres undefined) 1
Nc1cc(C(F)(F)F)c(-c2cc(N3CCOCC3)nc(N3CCOCC3)n2)cn1 [buparlisib] 1
COc1cc([C@@H]2c3cc4c(cc3[C@@H](O[C@@H]3O[C@@H]5CO[C@@H](C)O[C@H]5[C@H](O)[C@H]3O)[C@H]3COC(=O)[C@H]23)OCO4)cc(OC)c1O [etoposide] 1
COc1cc2c(NC3CCN(C(C)C)CC3)nc(C3CCCCC3)nc2cc1OCCCN1CCCC1 1

Phenotypically active, inactive:
C[C@H]1O[C@H](O[C@H]2[C@H](O)[C@@H](O)[C@@H](O[C@H]3[C@H](O)[C@@H](O)[C@H](O)O[C@@H]3CO)O[C@@H]2CO)[C@H](O)[C@@H](O)[C@@H]1N[C@H]1C=C(CO)[C@@H](O)[C@H](O)[C@H]1O [Acarbose] 0
CCCc1nc2c(C)cc(-c3nc4ccccc4n3C)cc2n1Cc1ccc(-c2ccccc2C(=O)O)cc1 [telmisartan] 0
COc1cc2nccc(Oc3ccc(NC(=O)NC4CC4)c(Cl)c3)c2cc1C(N)=O [lenvatinib] 0
Nc1ccn([C@@H]2O[C@H](CO)[C@@H](O)[C@H]2O)c(=O)n1 [Cytidine] 0
OC(CCN1CCCCC1)(c1ccccc1)C1CCCCC1 (centres undefined) [trihexyphenidyl] 0
CCN1CCN(c2cc(-c3ccc(F)cc3)c3c(n2)CCCCCC3)CC1 [blonanserin] 0
COc1cc2ncn(-c3cc(OCc4ccccc4C(F)(F)F)c(C(N)=O)s3)c2cc1OC 0
CCCCC1C(=O)N(c2ccccc2)N(c2ccc(O)cc2)C1=O (centres undefined) [oxyphenbutazone] 0
Cc1ccccc1N1C(=O)c2cc(S(N)(=O)=O)c(Cl)cc2NC1C (centres undefined) [metolazone] 0
Cc1nc(NC(=O)N2CCC[C@H]2C(N)=O)sc1-c1csc(C(C)(C)C)n1 0
